In PubChem BioAssay (EPA / NIEHS):
Values joined by “and” are separate entries in the source; they are usually repeats but may differ in a detail not shown here. Identical values can stand only once. Records with an inconclusive call do not appear. More than one record can exist for a structure, and the calls need not agree. Active and inactive are the calls of the source. How the source made its calls, unless noted: active means hit-call score of the fitted dose curve at least 0.9, where 1 is the maximum; inconclusive means response in the unintended direction; inactive means score below 0.9.

Experiments:
[1] = read-out: Transforming Growth Factor (TGFB1), TGFB1 (gene 7040); experiment: LTEA_HepaRG_TGFB1: Life Technologies and Expression Analysis (LTEA) Assay for Transforming Growth Factor (TGFB1) Transporter using HepaRG (AID 2283533; active means hit-call score of the fitted dose curve at least 0.9, where 1 is the maximum; inactive means score below 0.9); conditions: mRNA level, 48 h; actives raise or lower the signal
Method in brief: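 HepaRG, 48 h post-plating, switched to serum-free induction medium; chemicals 100 uM top, half-log, 8 pts, 0.5% DMSO, dup; 48 h exposure; RNA → Fluidigm TaqMan qRT-PCR; norm ACTB/GAPDH/POLR2A; bidirectional fit vs DMSO.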

TIMP1, TIMP1 (gene 7076) = experiment: LTEA_HepaRG_TIMP1: Life Technologies and Expression Analysis (LTEA) Assay for TIMP1 using HepaRG (AID 2283534; active means hit-call score of the fitted dose curve at least 0.9, where 1 is the maximum; inactive means score below 0.9;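 further: TaqMan qRT-PCR signal normalized to ACTB GAPDH and POLR2A housekeeping genes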); conditions: mRNA level, 48 h; actives raise or lower the signal
Method in brief: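 Readout is TIMP1 mRNA level measured by qRT-PCR and normalized to three housekeeping genes. Human HepaRG cells were treated for 48 h in duplicate at eight concentrations up to 100 uM (0.5% DMSO); gain or loss fitted against DMSO.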

[2] = read-out: Tumor necrosis factor receptor 1 (TNFRSF1A), TNFRSF1A (gene 7132); experiment: LTEA_HepaRG_TNFRSF1A: Life Technologies and Expression Analysis (LTEA) Assay for Tumor necrosis factor receptor 1 (TNFRSF1A) using HepaRG (AID 2283535; active means hit-call score of the fitted dose curve at least 0.9, where 1 is the maximum; inactive means score below 0.9); conditions: mRNA level, 48 h; actives raise or lower the signal
Method in brief: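 Read-out is TNFRSF1A transcript level by TaqMan qRT-PCR, normalized to three housekeeping genes, scored as gain or loss of signal versus 0.5% DMSO. Human HepaRG cells received test chemicals for 48 h at up to 100 uM (half-log series).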

[3] = read-out: Thyroid Hormone Responsive (THRSP), THRSP (gene 7069); experiment: LTEA_HepaRG_THRSP: Life Technologies and Expression Analysis (LTEA) Assay for Thyroid Hormone Responsive (THRSP) using HepaRG (AID 2283536; active means hit-call score of the fitted dose curve at least 0.9, where 1 is the maximum; inactive means score below 0.9); conditions: mRNA level, 48 h; actives raise or lower the signal
Method in brief: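 THRSP transcript quantified by Fluidigm qRT-PCR against three housekeeping genes after 48 h chemical exposure of HepaRG cells in serum-free induction medium; eight-point half-log series, top 100 uM, 0.5% DMSO vehicle, duplicate wells.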

[4] = read-out: Cellular tumor antigen p53 (Homo sapiens) (UniProt P04637); experiment: LTEA_HepaRG_TP53: Life Technologies and Expression Analysis (LTEA) Assay for Tumor Protein P53 (TP53) using HepaRG (AID 2283537; active means hit-call score of the fitted dose curve at least 0.9, where 1 is the maximum; inactive means score below 0.9); conditions: mRNA level, 48 h; actives raise or lower the signal
Method in brief: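 Read-out is TP53 transcript level by microfluidic qRT-PCR, normalised to three housekeeping genes and fitted bidirectionally against DMSO. Human HepaRG cells received compounds for 48 h, highest concentration 100 uM.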

[5] = read-out: UDP glucuronosyltransferase (UGT1A1), UGT1A1 (gene 54658); experiment: LTEA_HepaRG_UGT1A1: Life Technologies and Expression Analysis (LTEA) Assay for UDP glucuronosyltransferase (UGT1A1) using HepaRG (AID 2283538; active means hit-call score of the fitted dose curve at least 0.9, where 1 is the maximum; inactive means score below 0.9); conditions: mRNA level, 48 h; actives raise or lower the signal
Method in brief: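 HepaRG, 48 h chemical exposure (top 100 uM, half-log 8-pt, 0.5% DMSO vehicle), duplicate wells; qRT-PCR (TaqMan, Fluidigm array) for UGT1A1 mRNA, housekeeping-normalized; bidirectional curve fit vs DMSO baseline.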

[6] = read-out: UDP glucuronosyltransferase (UGT1A6), UGT1A6 (gene 54578); experiment: LTEA_HepaRG_UGT1A6: Life Technologies and Expression Analysis (LTEA) Assay for UDP glucuronosyltransferase (UGT1A6) using HepaRG (AID 2283539; active means hit-call score of the fitted dose curve at least 0.9, where 1 is the maximum; inactive means score below 0.9); conditions: mRNA level, 48 h; actives raise or lower the signal
Method in brief: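 HepaRG, 48 h post-plating switch to serum-free induction medium; chemical 48 h, 100 uM top, half-log x8, duplicate, 0.5% DMSO. Phenobarbital 1mM induction control. UGT1A6 mRNA by TaqMan qRT-PCR; gain/loss fit vs DMSO.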

[7] = read-out: X-box binding protein 1 (XBP1), XBP1 (gene 7494); experiment: LTEA_HepaRG_XBP1: Life Technologies and Expression Analysis (LTEA) Assay for X-box binding protein 1 (XBP1) using HepaRG (AID 2283540; active means hit-call score of the fitted dose curve at least 0.9, where 1 is the maximum; inactive means score below 0.9); conditions: mRNA level, 48 h; actives raise or lower the signal
Method in brief: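 Transcript levels of XBP1, measured by qRT-PCR and normalised to three housekeeping genes, were fitted bidirectionally relative to 0.5% DMSO controls. Human HepaRG cells received eight-point half-log dilutions from 100 uM for 48 h.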

[8] = LTEA_HepaRG_LDH_cytotoxicity: Cytotoxicity Assessment in the Life Technologies and Expression Analysis (LTEA) Assay (AID 2283563)
Method in brief: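 Cells were thawed and plated for 48 h. Medium was then replaced with serum-free induction medium. Chemicals (8 half-log points, maximum 100 uM, 0.5% DMSO) were added in duplicate for 48 h, after which spent medium was assayed for LDH.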

[9] = TOX21_p53_BLA_p2_viability: Viability Assessment in the Tox21 HCT-116 p53 Agonism Beta-lactamase Assay, Phase 2 (AID 2283591);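 further: compound exposure lasted 16 h at 37 °C; actives lower the ATP signal meaning cytotoxicity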
Method in brief: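 Cytotoxicity readout: CellTiter-Glo ATP luminescence, 30 min at room temperature, after the beta-lactamase read. Cells were HCT116 exposed 16 h at 37C to compounds pin-transferred at 217-fold dilution from DMSO stocks.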

[10] = target: Cellular tumor antigen p53 (Homo sapiens) (UniProt P04637); experiment: TOX21_p53_BLA_p2_ratio: Tox21 HCT-116 p53 Agonism Beta-lactamase Assay, Ratio, Phase 2 (AID 2283592)
Chain of Cellular tumor antigen p53 (Homo sapiens) (P04637 whole entry, looked up): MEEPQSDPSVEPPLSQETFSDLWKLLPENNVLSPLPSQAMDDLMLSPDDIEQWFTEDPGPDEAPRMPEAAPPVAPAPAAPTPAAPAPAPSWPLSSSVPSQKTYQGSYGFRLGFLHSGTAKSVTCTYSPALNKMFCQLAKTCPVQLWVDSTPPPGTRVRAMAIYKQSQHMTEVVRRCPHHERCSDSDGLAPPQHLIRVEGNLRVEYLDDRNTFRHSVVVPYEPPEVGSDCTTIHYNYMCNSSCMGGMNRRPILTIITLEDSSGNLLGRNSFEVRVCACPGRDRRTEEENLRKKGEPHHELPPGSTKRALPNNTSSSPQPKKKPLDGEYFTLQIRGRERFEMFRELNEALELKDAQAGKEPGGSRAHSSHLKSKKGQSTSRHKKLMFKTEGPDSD
Method in brief: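 Plated HCT116 p53-bla cells (4000/well) received compound after 5 h, then 16 h at 37C/5% CO2. CCF4-AM added, 2 h RT. Ratio of 460 to 530 nm emission taken as the p53 reporter signal.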

[11] = TOX21_p53_BLA_p3_viability: Viability Assessment in the Tox21 HCT-116 p53 Agonism Beta-lactamase Assay, Phase 3 (AID 2283593);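 further: cells exposed to compound for 16 h before reading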
Method in brief: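 Cellular ATP was quantified by CellTiter-Glo luminescence, read after 30 min at room temperature. Beforehand, HCT116 cells (4000/well) received compound 5 h post-seeding, 217-fold diluted from DMSO, then incubated 16 h at 37C.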

[12] = target: Cellular tumor antigen p53 (Homo sapiens) (UniProt P04637); experiment: TOX21_p53_BLA_p3_ratio: Tox21 HCT-116 p53 Agonism Beta-lactamase Assay, Ratio, Phase 3 (AID 2283596)
Method in brief: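 Cells were seeded at 4000/well, rested 5 h at 37C, then dosed with DMSO compound solutions (217-fold dilution) for 16 h. CCF4-AM substrate was loaded for 2 h at room temperature, and the 460/530 nm emission ratio was fitted for gain of signal versus DMSO.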

[13] = TOX21_p53_BLA_p4_viability: Viability Assessment in the Tox21 HCT-116 p53 Agonism Beta-lactamase Assay, Phase 4 (AID 2283597);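 further: hits lower the luminescence signal meaning cytotoxicity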
Method in brief: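 Readout: ATP luminescence (CellTiter-Glo), measured 30 min after reagent addition at RT. The reagent followed a 2 h CCF4-AM incubation, and the cells had been exposed to compound for 16 h at 37C.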

[14] = target: Cellular tumor antigen p53 (Homo sapiens) (UniProt P04637); experiment: TOX21_p53_BLA_p5_ratio: Tox21 HCT-116 p53 Agonism Beta-lactamase Assay, Ratio, Phase 5 (AID 2283599)
Method in brief: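 Beta-lactamase reporter ratio (blue 460 nm over green 530 nm, 405 nm excitation) after 2 h CCF4-AM loading, in HCT-116 cells exposed 16 h at 37 C to compounds pinned at 217-fold dilution. Increases relative to DMSO baseline scored.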

[15] = TOX21_p53_BLA_p5_viability: Viability Assessment in the Tox21 HCT-116 p53 Agonism Beta-lactamase Assay, Phase 5 (AID 2283600)
Method in brief: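 Workflow: seed 4000 cells per well, wait 5 h, add compounds (DMSO, 217-fold dilution), incubate 16 h, load CCF4-AM 2 h, add CellTiter-Glo, read luminescence after 30 min.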

[16] = target: Cellular tumor antigen p53 (Homo sapiens) (UniProt P04637); experiment: TOX21_p53_BLA_p4_ratio: Tox21 HCT-116 p53 Agonism Beta-lactamase Assay, Ratio, Phase 4 (AID 2283601)
Method in brief: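 Signal is the blue/green (460nm/530nm) ratio of cleaved versus uncleaved CCF4-AM substrate, read after 2 h substrate loading. Cells were HCT116 carrying the p53-responsive beta-lactamase reporter, dosed 16 h at 37C, 5% CO2; CellTiter-Glo measured in parallel.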

[17] = Tanguay_ZF_120hpf_MORT_legacy: (Legacy) Oregon State University Tanguay Lab 120 Hour Post-fertilization zebrafish Assay for Mortality (AID 2283633)
Method in brief: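 5D WT zebrafish, chorion removed 4 hpf; 1 embryo/well from 6 hpf; static exposure to 120 hpf, 28C, dark, sealed. Final DMSO 0.64%. Readout: binary mortality, brightfield, 24 + 120 hpf; DMSO as negative control.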

[18] = Tanguay_ZF_120hpf_YSE_legacy: (Legacy) Oregon State University Tanguay Lab 120 Hour Post-fertilization zebrafish Assay for Yolk Sac Edema (AID 2283634)
Method in brief: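 Dechorionate (pronase, 4 hpf) → place one 6 hpf embryo per well → static compound exposure, sealed and foil-covered, 28C, to 120 hpf → record yolk sac edema as present or absent. Final DMSO 0.64%.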

[19] = ATG_XTT_Cytotoxicity: Cytotoxicity Assessment in the Attagene TRANS-FACTORIAL HepG2 Assay (AID 2283584);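 on AC50: cells exposed to compound for 24 h before reading; active means loss of viability signal versus DMSO baseline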
Method in brief: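 Cells: human HepG2, transiently transfected with MRTU reporter constructs. Exposure 24 h. Readout: XTT, cell number. Baseline/neg ctrl DMSO; loss-of-signal scored.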

Measured: AC50

CS(=O)(=O)OCCCCOS(C)(=O)=O
inactive: [1] | TIMP1, TIMP1 (gene 7076) | [2] | [3] | [4] | [5] | [6] | [7] | [8] | [9] | [10] | [11] | [12] | [13] | [14] | [15] | [16] | [17] | [18]
active: [11] 2.31e-05 µM

CC(C)=CCCC(C)CCOC=O (configuration not stated)
inactive: [19] | [9] | [10] | [13] | [14] | [15] | [16]
active: [11] 39.7 µM | [12] 69.8 µM

OCC#CCO
inactive: [19] | [9] | [10] | [11] | [12] | [13] | [14] | [15] | [16]

C=C(C)C(=O)OCC(CC)(COC(=O)C(=C)C)COC(=O)C(=C)C
inactive: [19] | [9] | [10] | [11] | [12] | [13] | [14]

Oc1ccc2cc(SSc3ccc4cc(O)ccc4c3)ccc2c1
inactive: [19]

CCCCCCC(O)CCCCCCCCCCC(=O)O (configuration not stated)
inactive: [19]

COc1cc(Cl)c(OC)cc1N
inactive: [19]

CCCCCCOCCOCCO
inactive: [19]

CN(C)CCOc1ccc(/C(=C(/CCCl)c2ccccc2)c2ccccc2)cc1
inactive: [9] | [10] | [11] | [12] | [14] | [15]
active: [19] 24.6 µM | [9] 58.1 µM | [10] 74.9 µM | [11] 66.3 µM | [13] 49.8 µM and 37 µM | [14] 74 µM | [15] 59.8 µM | [16] 72.9 µM and 39 µM

CCCC(O)C(O)CO (configuration not stated)
inactive: [19]

CCC1CCCCC1
inactive: [19]

CCCCCCCC(=O)OCC(O)CO (configuration not stated)
inactive: [19] | [9] | [10] | [11] | [12] | [13] | [14] | [15] | [16]

Cc1[nH]c(=O)c(C#N)cc1-c1ccncc1
inactive: [19] | [9] | [10] | [11] | [12] | [13] | [14] | [15] | [16]

C=Cc1ccc(C)cc1
inactive: [19] | [9] | [10] | [11] | [12] | [13] | [14] | [15] | [16]
